# Data from the supplement of paper PMC10037445.
# The full ranking holds about 2,900 compounds; the median of “NF-kB SEAP reporter activity, fold change vs agonist alone” is about 0.99, and the highest 2% start at about 2.6. Shown is part of a subset that was picked to be rich in the highest values.
# Tests used:
# RAW-Dual [1] = test: NF-kB SEAP reporter activity, fold change vs agonist alone; cytotoxicity flag (confluency mask): not cytotoxic; higher = enhanced NF-kB activity
# Outline: (§1)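 Cytotoxic wells were those whose IncuCyte confluency was below 70% of agonist controls in both mask sets. The cells were RAW-Dual macrophages at 50,000 cells/well in DMEM on 384-well plates, dosed with 50 nL of library stock by pin tool, stimulated with a PRR agonist 1 h later, and kept at 37 °C, 5% CO2 for 20 hours. IRF and NF-κB reporter activity, as fold change over agonist-alone wells, came from supernatant read by QuantiLuc luminescence and QuantiBlue absorbance, respectively.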
# RAW-Dual [2] = test: NF-kB SEAP reporter activity, fold change vs agonist alone; higher = enhanced NF-kB activity; conditions: library stock concentration (final ~1000-fold dilution): 10 mM
# Outline: as §1
# RAW-Dual [3] = test: NF-kB SEAP reporter activity, fold change vs agonist alone; cytotoxicity flag (confluency mask): cytotoxic (confluency <70% of control); higher = enhanced NF-kB activity
# Outline: as §1
# [4] = agonist: ODN 1826 (TLR9) 0.5 ug/mL
# [5] = agonist: Pam2CSK4 (TLR2/6) 0.1 ug/mL
# [6] = agonist: Pam3CSK4 (TLR2/1) 0.1 ug/mL
# [7] = cytotoxicity flag (confluency mask): cytotoxic (confluency <70% of control), agonist: Imiquimod (TLR7) […]
# [8] = cytotoxicity flag (confluency mask): cytotoxic (confluency <70% of control), agonist: MPLA (TLR4) […]
# [9] = cytotoxicity flag (confluency mask): not cytotoxic, agonist: Imiquimod (TLR7) […]
# [10] = cytotoxicity flag (confluency mask): not cytotoxic, agonist: MPLA (TLR4) […]
structure (smiles),measurement,setting,value
CC(=O)N1CCCC1C(=O)NC(Cc1c[nH]cn1)C(=O)NC(CO)C(=O)NC(CS)C(=O)NC(CC(N)=O)C(N)=O (stereo not drawn) (library stock concentration (final ~1000-fold dilution): 10 mM water),NF-kB SEAP reporter activity,RAW-Dual [1]; agonist: LPS (TLR4) 0.1 ug/mL,1.15
same,NF-kB SEAP reporter activity,RAW-Dual [1]; [4],1.22
same,NF-kB SEAP reporter activity,RAW-Dual [1]; [5],1.19
same,NF-kB SEAP reporter activity,RAW-Dual [1]; [6],1.02
CC(C)COc1ccc(CNC(=O)N(Cc2ccc(F)cc2)C2CCN(C)CC2)cc1.CC(C)COc1ccc(CNC(=O)N(Cc2ccc(F)cc2)C2CCN(C)CC2)cc1.O=C(O)C(O)C(O)C(=O)O,NF-kB SEAP reporter activity,RAW-Dual [2]; [7],0.496
same,NF-kB SEAP reporter activity,RAW-Dual [2]; [8],1.23
CC(C)COc1ccc(CNC(=O)N(Cc2ccc(F)cc2)C2CCN(C)CC2)cc1.CC(C)COc1ccc(CNC(=O)N(Cc2ccc(F)cc2)C2CCN(C)CC2)cc1.O=C(O)C(O)C(O)C(=O)O (library stock concentration (final ~1000-fold dilution): 10 mM),NF-kB SEAP reporter activity,RAW-Dual [3]; agonist: LPS (TLR4) 0.1 ug/mL,0.205
same,NF-kB SEAP reporter activity,RAW-Dual [3]; [4],0.239
same,NF-kB SEAP reporter activity,RAW-Dual [3]; [5],0.0981
same,NF-kB SEAP reporter activity,RAW-Dual [3]; [6],0.143
CCNC1=NC2C(OC(CO)C(O)C2O)S1 (stereo not drawn) (library stock concentration (final ~1000-fold dilution): 10 mM),NF-kB SEAP reporter activity,RAW-Dual [1]; agonist: LPS (TLR4) 0.1 ug/mL,1.15
same,NF-kB SEAP reporter activity,RAW-Dual [1]; [4],1.17
same,NF-kB SEAP reporter activity,RAW-Dual [1]; [5],1.04
same,NF-kB SEAP reporter activity,RAW-Dual [1]; [6],1.5
CCNC1=NC2C(OC(CO)C(O)C2O)S1 (stereo not drawn),NF-kB SEAP reporter activity,RAW-Dual [2]; [9],1
same,NF-kB SEAP reporter activity,RAW-Dual [2]; [10],1.17
CC/C(=C(\c1ccc(O)cc1)c1ccc(OCCNC)cc1)c1ccccc1.Cl (library stock concentration (final ~1000-fold dilution): 10 mM),NF-kB SEAP reporter activity,RAW-Dual [3]; agonist: LPS (TLR4) 0.1 ug/mL,0.354
same,NF-kB SEAP reporter activity,RAW-Dual [3]; [4],0.211
same,NF-kB SEAP reporter activity,RAW-Dual [3]; [5],0.157
same,NF-kB SEAP reporter activity,RAW-Dual [3]; [6],0.135
CC/C(=C(\c1ccc(O)cc1)c1ccc(OCCNC)cc1)c1ccccc1.Cl,NF-kB SEAP reporter activity,RAW-Dual [2]; [7],0.387
same,NF-kB SEAP reporter activity,RAW-Dual [2]; [8],0.632
O=C(c1ccc(Oc2ccccc2)cc1Cl)c1c[nH]c2ncnc(NC3CCC(CO)OC3)c12 (stereo not drawn),NF-kB SEAP reporter activity,RAW-Dual [2]; [7],0.133
same,NF-kB SEAP reporter activity,RAW-Dual [2]; [8],0.252
O=C(c1ccc(Oc2ccccc2)cc1Cl)c1c[nH]c2ncnc(NC3CCC(CO)OC3)c12 (stereo not drawn) (library stock concentration (final ~1000-fold dilution): 10 mM),NF-kB SEAP reporter activity,RAW-Dual [3]; agonist: LPS (TLR4) 0.1 ug/mL,0.431
same,NF-kB SEAP reporter activity,RAW-Dual [3]; [4],0.161
same,NF-kB SEAP reporter activity,RAW-Dual [3]; [5],0.293
same,NF-kB SEAP reporter activity,RAW-Dual [3]; [6],0.129
Cc1cc(N2CC(C)NC(C)C2)ncc1-c1ccc(-c2nc3c(ccn3C)c(=O)[nH]2)cc1 (stereo not drawn),NF-kB SEAP reporter activity,RAW-Dual [2]; [9],1.14
same,NF-kB SEAP reporter activity,RAW-Dual [2]; [10],2.01
Cc1cc(N2CC(C)NC(C)C2)ncc1-c1ccc(-c2nc3c(ccn3C)c(=O)[nH]2)cc1 (stereo not drawn) (library stock concentration (final ~1000-fold dilution): 10 mM),NF-kB SEAP reporter activity,RAW-Dual [1]; agonist: LPS (TLR4) 0.1 ug/mL,2.18
same,NF-kB SEAP reporter activity,RAW-Dual [1]; [4],0.278
same,NF-kB SEAP reporter activity,RAW-Dual [1]; [5],1.38
same,NF-kB SEAP reporter activity,RAW-Dual [1]; [6],1.63
COc1ccc(-c2ccc3ncc4c(c3c2)n(-c2ccc(N3CCNCC3)c(C(F)(F)F)c2)c(=O)n4C)cn1.O=C(O)/C=C\C(=O)O (library stock concentration (final ~1000-fold dilution): 10 mM),NF-kB SEAP reporter activity,RAW-Dual [3]; agonist: LPS (TLR4) 0.1 ug/mL,0.236
same,NF-kB SEAP reporter activity,RAW-Dual [3]; [4],0.205
same,NF-kB SEAP reporter activity,RAW-Dual [3]; [5],0.085
same,NF-kB SEAP reporter activity,RAW-Dual [3]; [6],0.217
